Results reported in PubChem BioAssay AID651742 (Broad Institute, 2012).
The campaign covered roughly 5,600 compounds. About 780 (14%) were called active. Another 3% or so got no clear call; they are omitted.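 How the source made its calls: active means mean signal decrease across replicates above about 35% based on untreated-well scatter, with enough replicates individually passing (limit read from the data); inconclusive means no rule stated though some were filed; inactive means the rest.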 The list is a sample of the results.

test: cytotoxicity in mouse NIH/3T3 fibroblasts, confirmation, cytotoxicity control for T. cruzi proliferation inhibitor project, cell-based, cherry-pick, single point (AID 651742); details: NIH/3T3 viability, CellTiter-Glo ATP luminescence, 90 h; at 8.35 µM; active compounds read high;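 further: 0% = median of neutral control wells and 100% = median of positive control wells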

| Structure (SMILES) | cytotoxicity (signal decrease) |
| --- | --- |
| C[C@H](CO)N1C[C@H](C)[C@H](CN(C)C(=O)Nc2ccc(C(F)(F)F)cc2)OCCCC[C@H](C)Oc2ccc(NC(=O)C3CCCCC3)cc2C1=O | -27% (inactive) |
| C[C@@H]1CCCCO[C@@H](CN(C)S(=O)(=O)c2ccc(Cl)cc2)[C@H](C)CN([C@@H](C)CO)C(=O)c2cc(NC(=O)Cc3ccccc3)ccc2O1 | 0.0515% (inactive) |
| C[C@H](CO)N1C[C@H](C)[C@@H](CN(C)S(=O)(=O)c2ccc(F)cc2)Oc2cc(C3=CCCC3)ccc2S1(=O)=O | 50.5% (active) |
| CC(C)CC#Cc1ccc2c(c1)O[C@H](CN(C)S(=O)(=O)c1cccc(F)c1)[C@@H](C)CN([C@@H](C)CO)S2(=O)=O | 14.5% (inactive) |
| COc1ccc(-c2ccc([C@H]3[C@H]4CN(C(=O)c5ccc6c(c5)OCO6)CCCCN4[C@H]3CO)cc2)cc1 | 44.1% (active) |
| O=C(Nc1ccc(-c2ccccc2)cc1)[C@H]1[C@H](CO)[C@H]2Cn3c(cccc3=O)[C@H]2N1CC1CC1 | 8.32% (inactive) |
| COc1ccc(NC(=O)N(C)C[C@H]2OCCCC[C@H](C)Oc3ccc(NC(=O)Nc4ccc(C(F)(F)F)cc4)cc3C(=O)N([C@@H](C)CO)C[C@@H]2C)cc1 | -11.5% (inactive) |
| O=S(=O)(Cc1ccccc1)N1CCCCN2[C@@H](CO)[C@@H](c3ccc(-c4ccc(F)cc4)cc3)[C@@H]2C1 | 68.5% (active) |
| C[C@H](CO)N1C[C@H](C)[C@H](CN(C)S(=O)(=O)c2ccccc2)Oc2ncc(-c3cccc(C(F)(F)F)c3)cc2C1=O | 33.1% (inactive) |
| CC(C)CC#Cc1ccc2c(c1)O[C@H](CN(C)C(=O)C1CC1)[C@@H](C)CN([C@@H](C)CO)S2(=O)=O | 22.1% (inactive) |
| C[C@@H]1CCCCO[C@H](CN(C)S(=O)(=O)c2ccc(Cl)cc2)[C@H](C)CN([C@@H](C)CO)C(=O)c2cc(NS(=O)(=O)c3cccs3)ccc2O1 | -18.8% (inactive) |
| CC(C)CC#Cc1ccc2c(c1)O[C@H](CN(C)Cc1ccccc1F)[C@@H](C)CN([C@@H](C)CO)S2(=O)=O | -3.93% (inactive) |
| COc1ccc(NC(=O)Nc2ccc3c(c2)C(=O)N([C@H](C)CO)C[C@H](C)[C@H](CN(C)S(=O)(=O)c2ccc(Cl)cc2)OCCCC[C@H](C)O3)cc1 | -12.7% (inactive) |
| CCCN(C)C[C@H]1Oc2cc(C#CC3CCCC3)ccc2S(=O)(=O)N([C@H](C)CO)C[C@@H]1C | 26.3% (inactive) |
| O=C(c1cccc(F)c1)N1CCCCN2[C@H](CO)[C@H](c3ccc(-c4ccncc4)cc3)[C@H]2C1 | -11.1% (inactive) |
| C[C@@H]1CCCCO[C@H](CN(C)Cc2ccc(C(F)(F)F)cc2)[C@H](C)CN([C@H](C)CO)C(=O)c2cc(NC(=O)Nc3ccc(F)cc3)ccc2O1 | -14.3% (inactive) |
| C[C@@H]1CN([C@H](C)CO)C(=O)c2cc(NC(=O)Nc3ccc(F)cc3)ccc2O[C@@H](C)CCCCO[C@@H]1CN(C)CC1CCCCC1 | 24.8% (inactive) |
| CN1c2ccc(-c3ccccc3)cc2[C@H]2[C@H](CCN2C(=O)Cc2ccccn2)[C@H]1CO | 8.34% (inactive) |
| C[C@@H]1CN([C@@H](C)CO)C(=O)c2cc(NC(=O)Nc3cccc4ccccc34)ccc2O[C@@H](C)CCCCO[C@H]1CN(C)Cc1ccccc1 | 22.3% (inactive) |
| C[C@@H]1CN([C@@H](C)CO)C(=O)c2cc(C#Cc3ccccc3)cnc2O[C@H]1CN(C)C(=O)c1ccccn1 | 15.5% (inactive) |

| Structure (SMILES) | cytotoxicity (signal decrease) |
| --- | --- |
| O=C(CN1CCOCC1)N1CCCCN2[C@@H](CO)[C@H](c3ccc(-c4ccccc4)cc3)[C@@H]2C1 | 8.85% (inactive) |
| C[C@@H]1CCCCO[C@@H](CN(C)Cc2ccc3c(c2)OCO3)[C@@H](C)CN([C@@H](C)CO)C(=O)c2cc(NC(=O)Nc3ccccc3)ccc2O1 | 6.98% (inactive) |
| CS(=O)(=O)N1[C@@H](C#N)[C@H](c2ccc(C#CC3CCCCC3)cc2)[C@@H]1CO | 4.86% (inactive) |
| COc1ccccc1C#Cc1ccc([C@H]2[C@H](CO)N3CCCCN(C(=O)C4CCC4)C[C@@H]23)cc1 | 50.3% (active) |
| C[C@H]1CCCCO[C@@H](CN(C)C(=O)NC2CCCCC2)[C@@H](C)CN([C@@H](C)CO)C(=O)c2cc(NS(=O)(=O)c3ccc(Cl)cc3)ccc2O1 | -16.4% (inactive) |
| CCCNC(=O)N1[C@@H]2c3cccc(=O)n3C[C@H]1[C@H](CO)[C@H]2C(=O)NCC(F)(F)F | 19.4% (inactive) |
| C[C@@H]1CN([C@H](C)CO)S(=O)(=O)c2ccc(C#C[C@@H](C)O)cc2O[C@@H]1CN(C)Cc1ccc(-c2ccccc2)cc1 | 14.4% (inactive) |
| C[C@@H]1CN([C@@H](C)CO)S(=O)(=O)c2ccc(C#CCC3CCCC3)cc2O[C@H]1CN(C)C(=O)CC1CC1 | 15% (inactive) |
| O=C(c1ccncc1)N1CCCCN2[C@H](CO)[C@H](c3ccc(-c4ccccc4)cc3)[C@H]2C1 | 6.21% (inactive) |
| C[C@@H]1CCCCO[C@H](CN(C)S(=O)(=O)c2cccs2)[C@H](C)CN([C@H](C)CO)C(=O)c2cc(NS(=O)(=O)c3ccc(F)cc3)ccc2O1 | -5.09% (inactive) |
| C[C@@H]1CN([C@@H](C)CO)S(=O)(=O)c2ccc(C#Cc3ccccc3)cc2O[C@@H]1CN(C)C(=O)Nc1ccccc1 | 11.7% (inactive) |
| C[C@H](CO)N1C[C@H](C)[C@@H](CN(C)Cc2ccc(C(F)(F)F)cc2)OCCCC[C@H](C)Oc2ccc(NC(=O)C3CCCCC3)cc2C1=O | 27.4% (inactive) |
| C[C@H](CO)N1C[C@H](C)[C@@H](CN(C)S(=O)(=O)c2ccccc2F)Oc2ncc(C#Cc3ccccc3F)cc2C1=O | 48% (active) |
| C[C@@H]1CN([C@H](C)CO)C(=O)c2cc(/C=C/c3ccccc3)cnc2O[C@@H]1CN(C)Cc1ccncc1 | 0.61% (inactive) |
| C[C@H](CO)N1C[C@H](C)[C@@H](CN(C)Cc2ccc(C(=O)Nc3ccccc3N)cc2)Oc2c(NC(=O)c3ccc(-c4nccs4)cc3)cccc2C1=O | -13.6% (inactive) |
| C[C@@H]1CN([C@@H](C)CO)C(=O)c2cc(NC(=O)Nc3cccc4ccccc34)ccc2O[C@H]1CN(C)Cc1ccc(Oc2ccccc2)cc1 | 18.9% (inactive) |
| CC(C)C#Cc1ccc([C@H]2[C@H](CO)N3CCCCN(C(=O)NC(C)C)C[C@@H]23)cc1 | 13.1% (inactive) |
| C[C@H]1CN([C@@H](C)CO)C(=O)c2cc(NC(=O)Nc3ccc4c(c3)OCO4)ccc2O[C@@H]1CN(C)Cc1ccc(Oc2ccccc2)cc1 | 16% (inactive) |
| Cc1ccc(-c2ccc([C@H]3[C@H](CO)N4CCCCN(Cc5cncnc5)C[C@@H]34)cc2)cc1 | 20% (inactive) |
